In all, about 320,000 compounds went through this assay and about 1,300 (0.41%) were called active. Roughly 3% stayed inconclusive and do not appear here. The rule behind the calls is not given here. These entries were drawn from the full list. Measured potencies and affinities stand elsewhere.

The assay in a line: growth inhibition of non-replicating M. tuberculosis (AID 488890).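 Note: plate controls were DMSO cells for no effect and high antibiotic wells for full effect.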 The settings on record: Mycobacterium tuberculosis non-replicating, at 25 µM, stronger effect = higher value.
The inhibition is the drop in the measured response relative to a control, in per cent. For `CC1CCCC(C)N1C(=O)COC(=O)c1c[nH]c2ccccc12` (stereo not given), the inhibition is 15.5%.

Turning to `O=C(NCCO)c1cc2cc(Cl)cc(Cl)c2oc1=O`, the inhibition was found to be 18%.

Regarding `COCCNC(=O)c1cc2cc(Br)cc(OC)c2oc1=O`, the inhibition was found to be 56%.

Regarding `COc1ccccc1/C=C/C(=O)OCCN1C(=O)c2ccccc2C1=O`, the inhibition was determined as 2.64%.

For `NC(=O)C1CCN(C(=O)NC2CC(=O)N(c3ccc4c(c3)OCCO4)C2)CC1` (stereo not given), the inhibition is -13.4%.

As for `CC(NC(=O)c1ccco1)C(=O)OCC(=O)c1ccc(Cl)s1` (stereo not given), the inhibition turned out to be 13.9%.

As to `C/C(=N\NC(=O)c1ccc(C(=O)N/N=C(\C)c2ccco2)o1)c1ccco1`, the inhibition was 19.3%.

On to `CCC/C(=N/NC(=O)c1csc(C)c1C)c1ccc(Cl)s1`, for which the inhibition was 0.55%.

For `C/C(=N\NC(=O)c1ccco1)c1ccc(C(=O)O)s1`, the inhibition was -5.86%.

Consider `O=C(COC(=O)c1ccc(Cl)nc1)NNC(=O)c1ccc(Br)cc1`, for which the inhibition came to 6.9%.

As to `Cc1ccc(CS(=O)(=O)c2ccc(C(=O)N3CCN(c4ccccn4)CC3)cc2[N+](=O)[O-])cc1`, the inhibition is -16.8%.

For `Cc1ccc(C(=O)OC(C)C(=O)NC2CCCCC2C)s1` (stereo not given), the inhibition was -2.95%.

With `CC(OC(=O)c1cccs1)C(=O)NC1CCCCC1C` (stereo not given), the inhibition was -13.9%.

As for `COc1ccc(C(CNC(=O)C(Cc2ccccc2)NC(N)=O)N(C)C)cc1` (stereo not given), the inhibition was determined as 3.12%.

As to `CC(C)(C)C(=O)NC(=S)NNC(=O)c1ccncc1`, the inhibition amounted to 71.7%.

Regarding `CCNC(=S)NNC(=O)c1ccncc1`, the inhibition came out at 65.4%.

For the molecule `N/C(Cn1cncn1)=N\NC(=O)C(=O)Nc1ccccc1`, the inhibition was 18%.

Consider `Nc1ccc(Oc2ccc(Br)cc2)cc1`, for which the inhibition is 60.5%.

Consider `Nc1ccc(Br)cc1Br`, for which the inhibition was -19.9%.

`OCc1nc2ccccc2n1/N=C/c1cccs1`: the inhibition was -12%.

As to `O=[N+]([O-])c1ccc(O)c(/C=N/n2c(CO)nc3ccccc32)c1`, the inhibition is -11.8%.

On to `Cc1cc2ncn(/N=C/c3cccnc3)c2cc1C`, for which the inhibition is 55%.

On to `Nc1nc2ccccc2n1/N=C/c1ccc([N+](=O)[O-])s1`, for which the inhibition came out at 74.1%.

As to `Cc1ccc(/C=N/n2c(C)nc3ccccc3c2=O)s1`, the inhibition stood at 18.6%.

`Cc1cc2ncn(/N=C/c3ccc4c(c3)OCO4)c2cc1C`: the inhibition was determined as 64.7%.

Take `COc1ccc(C(=O)Nc2ccccc2)cc1S(=O)(=O)NCc1ccco1`: the inhibition was -9.46%.

Consider `Cc1ccc(S(=O)(=O)N2CCCC(C(=O)NNCC(=O)Nc3cc(F)ccc3F)C2)cc1` (stereo not given), for which the inhibition turned out to be 11.7%.

As to `O=C(Nc1nnc(SCc2ccccc2F)s1)C1=COCCO1`, the inhibition came out at 45.5%.

With `CNC(=O)COC(=O)c1ccc([N+](=O)[O-])cc1Cl`, the inhibition is 11.7%.

For `CCc1cc2ccc(C)cc2nc1SCC(=O)c1ccc(NC(C)=O)cc1`, the inhibition worked out at 12%.

For `CC(C)Oc1ccc(NC(=O)CCC(=O)O)cc1`, the inhibition was -9.1%.

For `Cc1ccc(NCC(=O)c2ccc(C)cc2)cc1`, the inhibition was determined as 72.5%.

As for `CC(C)Oc1ccc(NC(N)=O)cc1`, the inhibition is -4.08%.

With `Cc1ccc(C(=O)CNc2ccc(Cl)cc2)cc1`, the inhibition stood at 74.1%.

Turning to `Cc1ccc(-c2nnn(CC(=O)N(c3ccccc3)C(C(=O)NCC3CCCO3)c3cccs3)n2)o1` (stereo not given), the inhibition was -3.42%.

For the molecule `O=C(O)C1C2C=CC(C2)C1C(=O)Nc1nccs1` (stereo not given), the inhibition is -3.04%.

On to `COc1ccc2c(=O)c(-c3ccccc3C)c(C)oc2c1`, for which the inhibition came out at 50.8%.

As for `Cc1ccc(N2C(=O)C3C4C=CC(CNC(=S)Nc5ccc(F)cc5)(O4)C3C2=O)cc1` (stereo not given), the inhibition was 54.3%.

Consider `COc1ccc(Cl)cc1S(=O)(=O)n1c([N+](=O)[O-])cnc1C`, for which the inhibition is -6.01%.

In the case of `O=C(Cc1ccc(Cl)cc1)Nc1ccc(Cl)cn1`, the inhibition turned out to be 78.1%.

In the case of `O=C(COC(=O)COc1ccccc1)Nc1ccc(Cl)cn1`, the inhibition turned out to be 22.1%.

For `COc1ccc(OCC(=O)Nc2cccc(NC(=O)COc3ccc(OC)cc3)n2)cc1`, the inhibition was -11.7%.

With `Cc1ccc(OCC(=O)Nc2ccc([N+](=O)[O-])cn2)cc1C`, the inhibition is -14.3%.

With `O=C(Cc1ccc([N+](=O)[O-])cc1)Nc1ccc(Br)cn1`, the inhibition was -0.37%.

For the molecule `O=C(COC(=O)CCOc1ccccc1)Nc1ccc(Cl)cn1`, the inhibition amounted to 79.6%.

Take `Cc1ccc(NC(=O)Cc2ccc(Cl)cc2)nc1`: the inhibition amounted to 27.8%.

Regarding `Cc1ccc(OCC(=O)NC(=S)Nc2cccc(C)n2)cc1`, the inhibition amounted to 7.91%.

As for `COc1ccc(-c2nnc(NC(=O)c3cc(C)on3)s2)cc1`, the inhibition came out at 71.9%.

As to `O=C(OCc1cc(Cl)cc2c1OCOC2)c1cccnc1Cl`, the inhibition was 14.6%.

On to `CC(C)CCNc1nc(N)c([N+](=O)[O-])c(NCCO)n1`, for which the inhibition was -5.48%.

Regarding `CCOc1cc(C2C(C(=O)c3ccco3)=C(O)C(=O)N2CCc2ccccc2)ccc1O` (stereo not given), the inhibition was found to be 29.2%.

For the molecule `COc1ccc(C2=NOC(Cn3nc(-c4ccccc4)cc3C(=O)NCc3cccc(Br)c3)C2)cc1` (stereo not given), the inhibition is -12.8%.

As to `Cn1c(N2CCCCC2)cc(=O)n(C)c1=O`, the inhibition was -10.1%.

With `CCOC(=O)C1CCCN(C2CC(=O)N(c3ccccc3)C2=O)C1` (stereo not given), the inhibition stood at 30.8%.

On to `COC(=O)[C@@H]1C[C@@H]2CC[C@@H](O)C[C@@H]2N1Cc1ccccc1OS(=O)(=O)c1ccc(C)cc1`, for which the inhibition was 26.6%.

For `Cc1cccc(-c2noc(CCCC(=O)NCC3CCCO3)n2)c1` (stereo not given), the inhibition turned out to be 16.8%.

Take `O=C(c1cccc(S(=O)(=O)NCc2ccccc2)c1)N1CCN(c2ccccc2)CC1`: the inhibition was 17.1%.

Take `Cc1ccn2c(=O)nc(SCC(=O)Nc3ccc4c(c3)OCO4)nc2c1`: the inhibition came out at 25.1%.

In the case of `O=C(COc1ccccc1Cl)Nc1ccc(Cl)cn1`, the inhibition came to 29.8%.

As for `O=C(COc1ccc(Cl)cc1Cl)Nc1ccc(Cl)cn1`, the inhibition is 61%.

For the molecule `Cc1ccc(C(=O)OCC(=O)Nc2ccc(Cl)cn2)s1`, the inhibition came to 35.7%.

Regarding `O=C(COC(=O)c1ccc([N+](=O)[O-])cc1)Nc1ccc(Cl)cn1`, the inhibition worked out at 34.3%.

For the molecule `c1ccc(-c2nnc(OCC3CCCO3)c3ccccc23)cc1` (stereo not given), the inhibition was found to be 4.74%.

Consider `CCOc1ccc(C(=O)N/N=C/c2ccc(SC)cc2)cc1`, for which the inhibition turned out to be 7.39%.

As to `COc1ccc(Br)cc1S(=O)(=O)N1CCN=C1c1ccccc1`, the inhibition stood at 9.49%.

As for `CCOC(=O)c1c[nH]c2c(C)ccc(Cl)c2c1=O`, the inhibition was determined as 5.99%.

Regarding `O=C(/C(=C/O)N=Nc1ccccc1)c1cccs1`, the inhibition amounted to 29.9%.

Turning to `Cc1cccc(N=N/C(=C\O)C(=O)c2cccs2)c1`, the inhibition turned out to be 23.2%.

As to `CC1CCN(C(=O)CCCNC(=O)Cn2cnc3sc4c(c3c2=O)CCCC4)CC1`, the inhibition was -3.59%.

As for `Cc1onc(-c2c(F)cccc2Cl)c1C(=O)NCCc1ccncc1`, the inhibition is -2.23%.

`O=C(NCc1cccc2[nH]ccc12)C1CCC(=O)N(CCc2ccc(Cl)cc2)C1` (stereo not given): the inhibition worked out at 14.7%.

With `CN1C[C@@H]2C[C@@H](C3=Cc4cc(Cl)ccc4OC3)N3CCC[C@@]23C1=O`, the inhibition stood at 8.63%.

Regarding `CN(CC(=O)Nc1ccccc1N1CCOCC1)CC(=O)Nc1ccc(F)c(F)c1F`, the inhibition amounted to 7.73%.

Consider `CCCC(=O)NC(Nc1ccc(S(=O)(=O)Nc2cc(C)on2)cc1)(C(F)(F)F)C(F)(F)F`, for which the inhibition was 69.8%.

As for `CC(/C=C/c1ccccc1)=N/NC(=O)CNC(=O)c1ccc2c(c1)OCO2`, the inhibition is -0.44%.

For `CC(/C=C/c1ccc2c(c1)OCO2)=N\NC(=O)C(O)c1ccccc1` (stereo not given), the inhibition is -1.85%.

In the case of `CC(/C=C/C=C/c1ccccc1)=N/NC(=O)c1ccc2c(c1)OCCO2`, the inhibition was 11.1%.

Take `CC(/C=C/c1ccccc1F)=N\NC(=O)C(C)C`: the inhibition came out at 13.2%.

Consider `O=C(N/N=C/c1ccc2c(c1)OCO2)C1COc2ccccc2O1` (stereo not given), for which the inhibition stood at 69.6%.

Regarding `C/C(=N/NC(=O)c1ccccc1)C(=O)O`, the inhibition turned out to be 21.7%.

Turning to `O=C(COc1cc(F)ccc1[N+](=O)[O-])Nc1cccc(S(=O)(=O)NC2=NCCC2)c1`, the inhibition is -15.8%.

For `C=CCSc1nccc(=O)[nH]1`, the inhibition is 17.7%.

On to `COc1ccc(CCNC(=O)NC(C(F)(F)F)C(F)(F)F)cc1OC`, for which the inhibition was -0.6%.

With `N#Cc1ccc(C23CC4(C2)[C@H](CN(Cc2ccc(C(F)(F)F)cc2)[C@@H]4c2ccccc2)C3c2ccccc2)cc1` (stereo not given in full), the inhibition was found to be 19.2%.

For `Cc1cc(C)c(NC(=S)N2CCN(c3ccc([N+](=O)[O-])cn3)CC2)cc1C`, the inhibition was -3%.

With `OC/C(Br)=C(\Br)CO`, the inhibition is -3.52%.

`NC(=O)c1ccc(NC(=O)C2COc3ccccc3O2)cc1` (stereo not given): the inhibition was found to be 1.12%.

`COc1ccc(OC)c(NC(=O)C2COc3ccccc3O2)c1` (stereo not given): the inhibition came out at 30.6%.

In the case of `COc1ccc(CNC(=O)C2COc3ccccc3O2)cc1` (stereo not given), the inhibition is 72.5%.

In the case of `CC(C)(C)NC(=O)c1ccc(NC(=O)C2COc3ccccc3O2)cc1` (stereo not given), the inhibition is 45.9%.

`CCOC(=O)CN1C(=O)N[C@@H](c2ccccc2)C(C(=O)OC)=C1C`: the inhibition is -18.9%.

As for `COCc1ccc(C(=O)N2CCCC(N3CCN(c4ccccc4C)CC3)C2)s1` (stereo not given), the inhibition came out at 20.7%.

Take `O=C1C2C3C=CC(C3)C2C(=O)N1CC1CCCO1` (stereo not given): the inhibition was -0.04%.

Regarding `NC(=O)CCn1c(C(=O)c2cc(Cl)c(N)c(Cl)c2)c2ccccc2[n+]1[O-]`, the inhibition came out at 7%.

With `O=C(Nc1cccnc1)C1OCCc2ccccc21` (stereo not given), the inhibition was -3.68%.

As to `COCCn1c(SCC(=O)Nc2ccc(S(=O)(=O)N(C)C)cc2)nc2ccccc21`, the inhibition turned out to be 0.14%.

As for `COc1cccc(NC(=O)CCC2CCN(C(=O)C3CC=CCC3)CC2)c1` (stereo not given), the inhibition is 6.11%.

With `Cc1nc(-c2cccc(S(=O)(=O)N3CCCCC3)c2)cs1`, the inhibition worked out at 3.4%.

With `COc1ccccc1NC(=O)c1cc(-c2cc(OC)c(OC)c(OC)c2)nc2ccccc12`, the inhibition came out at 1.97%.

Regarding `COc1ccc(N/C(C)=C/C(=O)c2ccccc2)cc1`, the inhibition was determined as 57.9%.

As to `COc1ccc(/C(O)=C/C(=O)C(=O)NNC(=O)c2ccccc2)cc1`, the inhibition worked out at 22.9%.

For `C/C(=C\C(=O)c1ccc(Br)cc1)NNC(=O)c1ccc(O)cc1`, the inhibition stood at 67.2%.

Turning to `C/C(=C\C(=O)c1ccc(Br)cc1)NCc1ccccc1`, the inhibition was found to be 52.8%.

For `CCOc1ccc(N2CC(C(=O)NCCCc3ccccc3)CC2=O)cc1` (stereo not given), the inhibition worked out at 24.1%.

As for `Cc1cccc(NC(=O)Cn2cnc3sc(C)c(S(=O)(=O)N4CCC(C)CC4)c3c2=O)n1`, the inhibition was 7.28%.

For the molecule `CCN1CCN(c2ccc(S(=O)(=O)N3CCOCC3)cc2NC(=O)c2sccc2C)CC1`, the inhibition is -12.4%.

Turning to `CC(=O)c1ccc(N2CCN(S(=O)(=O)c3cccc4nonc34)CC2)cc1`, the inhibition came out at 10.4%.

With `O=C(O)CSc1ccccn1`, the inhibition was -10.9%.

For `O=C(O)CCSc1ccccn1`, the inhibition was -2.61%.

In the case of `O=C(c1ccccc1)c1nnc(-c2ccncc2)o1`, the inhibition turned out to be 49.9%.

Turning to `O=C(c1nnc(-c2ccncc2)o1)c1ccccc1Cl`, the inhibition came out at 72.4%.

For `O=C(c1cccc(F)c1)N1CCC2(CC1)NCCc1[nH]cnc12`, the inhibition is -6.44%.

With `CN(CC(O)COCc1cccs1)C1CCCCC1` (stereo not given), the inhibition is 4.88%.

As for `O=C(O)c1cc(-c2ccccc2)nc2ccccc12`, the inhibition is -4.94%.

Take `c1ccc(-c2cc3c(ccc4nonc43)nn2)cc1`: the inhibition was 21%.

The values are drawn from PubChem BioAssay AID488890 (Southern Research Specialized Biocontainment Screening …, 2010).
